From ChEMBL document CHEMBL3988442, “University of Dundee, Small-Polar-MMV Screening Library” (2021) come the findings set out here.

The target of the assay is AMP-activated protein kinase, AMPK (Homo sapiens) (UniProt P54646+O43741+P54619+Q9UGJ0+Q9Y478+Q13131+Q9UGI9). The assay is described as follows: AMP-dependent Kinase enzyme assay. An in vitro enzyme assay that detects ADP turnover that is directly proportional to AMPK activity. This uses naive AMPK that is activated during the assay with MK-8722. It counts as functional. Set-up: scale not given: direction of the effect not stated beside the values. The following applies: 30 µM.
As to `Cn1ccnc1-c1cn(CCc2nnc(N)s2)nn1`, the Percent Effect was -14.9%. With `CC(C)n1cc(CN(C)C[C@@H]2CCCN3CCCC[C@H]23)cn1`, the Percent Effect turned out to be 3.96%. Regarding `CCc1noc(CN2CCN(C(=O)OC(C)(C)C)C(C)C2)n1` (centres undefined), the Percent Effect worked out at 6.06%. Take `CCn1ncnc1C(C)Nc1cc(C2CC2)ncn1` (centres undefined): the Percent Effect is 3.16%. Turning to `Cc1cnc(C(=O)N2CC(=O)N(c3ccccc3Cl)CC2C)cn1` (centres undefined), the Percent Effect is 12.5%. Regarding `Fc1cc(CCNc2ccc3nccn3n2)c2c(c1)COCO2`, the Percent Effect was found to be 17.6%. On to `CC(NCC(=O)Nc1ccc(N2CCCCCC2)cc1)c1cccs1` (centres undefined), for which the Percent Effect turned out to be 16.8%. With `COc1cccc(NC(=O)NCC2CCCN(C3CCOCC3)C2)c1` (centres undefined), the Percent Effect came out at 6.25%. Take `Cc1nnc(NC(=O)c2c3c(nn2C2CCS(=O)(=O)C2)CCC3)s1` (centres undefined): the Percent Effect is -6.11%.

Take `CC(C)(C)SCCN1CC(=O)N2CC[C@@H](O)C[C@H]2C1=O`: the Percent Effect is 3.02%. For `Cc1cc(C)n(CCN2CCC(N(C)Cc3nnc(C)n3C)C2)n1` (centres undefined), the Percent Effect amounted to 3.54%.

`CCOCCN1CCN(c2ccc(C#N)cn2)CC1CC` (centres undefined): the Percent Effect was determined as 6.68%. The figure for `CN(CC(O)C(F)(F)F)C(=O)Nc1cccc(N2CCCC2)c1` (centres undefined) is -4.79%; for `CS(=O)(=O)CCCN1CCSCC1c1ccc(Cl)cc1` (centres undefined) it is -4.65%. In the case of `CCSc1cc(C(=O)NC(C)c2cccc(N3CCOC3=O)c2)ccn1` (centres undefined), the Percent Effect came out at 7.17%.

`NC(=O)CC1CCCN(c2cncc(SCc3ccccc3)n2)C1` (centres undefined): the Percent Effect is 25.3%. `Cn1ccc(C(=O)N2CCCC2c2cc[nH]n2)n1` (centres undefined): the Percent Effect worked out at 4.63%. As to `CC(C)Oc1cc(N2CCN(Cc3ccsc3)C(CCO)C2)nc(N)n1` (centres undefined), the Percent Effect is -13.7%. In the case of `COCCCN1CCN(C(=O)C(c2cccc(F)c2)N(C)C)CC1` (centres undefined), the Percent Effect was -3.6%.
